From PubChem BioAssay AID651747 (Johns Hopkins Ion Channel Center, 2012)
Among all 2,400 compounds or so, about 950 (40%) were called active.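 How the source made its calls: active means thallium flux ratio, averaged over three wells, more than 5 SD below the buffer control mean; inactive means the rest.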 These entries were drawn from the full list.

Assay: thallium flux inhibition in non-induced cells, primary screen, counter-screen for KCNK3 inhibitor project, cell-based, non-induced KCNK3 line, FluxOR thallium, triplicate (AID 651747);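 further: host cells are CHO cells without KCNK3 induction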;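 on thallium flux ratio (lower = more inhibition): ratio is peak minus trough fluorescence over baseline then normalized to buffer controls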
Conditions: non-induced KCNK3 parental cells, at 10 µM; active compounds read low

SMILES | thallium flux ratio (lower = more inhibition)
O=C(c1cc(-c2ccc(O)cc2)on1)N1CCCc2ccccc21 | inactive
Cc1cc(NC(=O)Nc2ccc(Cl)cc2)n(-c2ccccc2)n1 | inactive
Cc1nc(N2CCOCC2)c2c(C)c(C(=O)Nc3ccc(C(F)(F)F)cc3)sc2n1 | 0.152 (active)
[O-][n+]1ccc(OCc2ccccc2)cc1 | inactive
COc1ccccc1NC(=O)CSc1nc2sc(C)c(C)c2c(=O)n1Cc1ccco1 | inactive
CN(CCC(=O)Nc1cc(S(=O)(=O)N(C)C)ccc1Cl)CC(=O)Nc1ccc(F)cc1 | 0.159 (active)
Cc1cccc(NC(=O)c2sc3nc4c(c(-c5ccco5)c3c2N)CCC4)c1 | inactive
Cc1cccc2c1-c1sc(C(=O)NCCCN3CCc4ccccc4C3)cc1CO2 | inactive
CC(C)CCNC(=O)C(C)N(C(=O)Cn1nnc(-c2ccc(F)cc2)n1)C1CCCC1 (stereo not given) | inactive
CCc1cc(C(c2ccccc2OC)N2CCOCC2)c(NC(=O)c2ccccc2)s1 (stereo not given) | inactive
CN1CCc2ccccc2C1Cc1ccccc1NC(=O)c1sc2ccccc2c1Cl (stereo not given) | 0.143 (active)
COC(=O)C1=C(C)N(C(C)c2ccccc2)C(=O)/C1=C\c1ccco1 (stereo not given) | 0.158 (active)
c1ccc(C(c2ccccc2)N2CCN(Cc3nnnn3C3CCCCC3)CC2)cc1 | 0.129 (active)
CC(C)c1cc(C(=O)N/N=C/c2ccoc2)c(O)c(C(C)C)c1 | 0.147 (active)
CCCCC(=O)Nc1ccccc1N1CCN(c2ccc(F)cc2)CC1 | inactive
O=C(CNCCC1=CCCCC1)Nc1ccccc1N1CCCCCC1 | inactive
CC(=O)c1ccccc1OCc1ccc(C(=O)c2ccccc2)cc1 | 0.103 (active)
COc1ccc(CCNC(=O)c2ccccc2OCc2ccccc2)cc1 | 0.153 (active)
Cc1nc2ccccc2cc1OCc1ccc(F)cc1 | inactive
CSc1nnc2c(n1)OC(c1ccsc1)N(C(C)=O)c1ccccc1-2 (stereo not given) | inactive
c1ccc2c(NC3C4CC5CC(C4)CC3C5)nc(N3CCOCC3)nc2c1 (stereo not given) | 0.151 (active)
O=C1c2ccccc2C2=Nc3ccccc3SC(c3ccccc3F)C12 (stereo not given) | 0.125 (active)
COc1ccc(-c2nc(CCNC(=O)c3ccc(Br)o3)cs2)cc1 | inactive
CCC(C)(C)n1nnnc1C(c1cccs1)N1CCN(c2nc3ccccc3s2)CC1 (stereo not given) | 0.156 (active)
FC(F)(F)c1cccc(-c2cc3ccccc3nc2N2CCCC2)c1 | 0.127 (active)

SMILES | thallium flux ratio (lower = more inhibition)
COc1ccccc1N1CCN(/N=C\C(Br)=C\c2ccccc2)CC1 | inactive
Clc1cccc(-c2nc(NCC3CCCO3)c3ccccc3n2)c1 (stereo not given) | 0.129 (active)
COc1cccc(COc2ccc(N(C)S(=O)(=O)c3ccccc3)cc2)c1 | 0.109 (active)
CCc1ccc2nc3sc(C(=O)Nc4nnc(CC)s4)c(N)c3cc2c1 | 0.108 (active)
CCN(CC)CCN(C(=O)c1cc(Cl)sc1Cl)c1nc2cc3c(cc2s1)OCO3 | 0.143 (active)
Cc1nc(N2CCN(c3ccccn3)CC2)c2c(C)c(C(=O)Nc3ccc(F)c(Cl)c3)sc2n1 | inactive
CC[n+]1cc(C)ccc1/C=C/c1ccc(N(C)C)cc1 | 0.106 (active)
Cc1cc(OCCCCOc2ccc(C#N)cc2)ccc1[N+](=O)[O-] | inactive
CC(=O)Nc1cccc(OCC(=O)/C=C2\N(C)c3ccccc3C2(C)C)c1 | inactive
COc1cc(/C=C(\C#N)c2nc3ccccc3[nH]2)ccc1O | 0.0933 (active)
O=C(NCCc1c[nH]c2ccccc12)c1cccc(Br)c1 | 0.159 (active)
COc1ccc(C2Nc3ccccc3C(=O)N2Cc2ccccc2)cc1Cn1nnc2ccccc21 (stereo not given) | 0.144 (active)
CCCC(=O)Nc1ccc(Cl)c(NC(=O)c2ccc(Br)o2)c1 | inactive
CCCOc1ccc2c3c(c(=O)oc2c1OCCC)CCC3 | 0.158 (active)
COc1cc(Cl)c(S(=O)(=O)N2CCN(Cc3ccc4c(c3)OCO4)CC2)cc1Cl | inactive
CS/C(=C\C(=O)c1ccco1)Nc1ccccc1Cl | 0.154 (active)
COc1ccccc1C(c1nnnn1C(C)(C)C)N1CCN(Cc2ccccc2)CC1 (stereo not given) | inactive
O=C(N/N=C/c1sc(N2CCCCC2)nc1-c1cccs1)c1cccnc1 | 0.155 (active)
COc1cc(C(=O)Nc2oc(-c3ccccc3)c(-c3ccccc3)c2C#N)cc(OC)c1OC | inactive
Oc1ccc(/C=N/Nc2nc(-c3ccccc3F)nc3ccccc23)c(O)c1 | 0.143 (active)
COc1ccc(Cl)cc1NC(=O)C(C)N1CCc2ccccc21 (stereo not given) | inactive
COc1cccc(NC(=S)N(CCc2c(C)[nH]c3ccccc23)Cc2ccco2)c1 | 0.153 (active)
C=CCN(N=Nc1cccc([N+](=O)[O-])c1)c1cccc([N+](=O)[O-])c1 | inactive
CCOc1ccccc1Oc1cn[nH]c1-c1ccc(OC)cc1O | inactive
O=C(Oc1ccc(Br)cc1C(=S)N1CCOCC1)c1cccc([N+](=O)[O-])c1 | inactive
